In the library only some 9.2% were active in any assay of this set; here they are far more common.
ELG1 genotoxic: inducers of genotoxicity in HEK293T ELG1-luciferase cells. HEK293T ELG1-luciferase reporter, luminescence, 16 h. Potency, µM (top dose mostly 46 µM), for inactives: at the highest dose activity change, positive = activation, usual class: activators. 330,000 compounds, 1.3% hits; note: % of control where 0% means no effect; nearly all actives have a fitted effect of over 60% in size
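DMSO vehicle served as control against compound-treated ELG1-luciferase HEK293T cells; exposure lasted 16 hr at 37 °C and 5% CO2, followed by ONE-Glo luminescence detection after 30 min.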
Rab9 promoter act: Rab9 promoter activation; Huh7 Rab9 promoter-luciferase reporter, luminescence, 24 h; Potency, µM (highest dose often 9.22 µM), for the others: at the top dose activation, negative = inhibition, most hits filed as activators; 320,000 compounds, 2.8% hits; AID 485297; note: % of control where 0% means no effect; nearly all actives have a fitted effect of over 60% in size
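Huh7 reporter line, Rab9 promoter upstream of luciferase. Compound exposure 24 h at 37 °C in reduced-serum medium with 10% FBS. Read-out: luminescence.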
FLuc counter: counter-screen for miR-21 project: firefly luciferase inhibitors or activators. purified FLuc, Km substrates, luminescence inhibition. Potency, µM (titrated, usually from 57.5 µM), inactives show at the highest dose activity change, negative = inhibition, actives largely listed as inhibitors. 360,000 compounds, 6.9% hits;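 note: plate controls were vehicle for no effect and reference inhibitor for full effect; nearly all actives have a fitted effect of over 55% in size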
Target sequence (P08659 whole entry, looked up): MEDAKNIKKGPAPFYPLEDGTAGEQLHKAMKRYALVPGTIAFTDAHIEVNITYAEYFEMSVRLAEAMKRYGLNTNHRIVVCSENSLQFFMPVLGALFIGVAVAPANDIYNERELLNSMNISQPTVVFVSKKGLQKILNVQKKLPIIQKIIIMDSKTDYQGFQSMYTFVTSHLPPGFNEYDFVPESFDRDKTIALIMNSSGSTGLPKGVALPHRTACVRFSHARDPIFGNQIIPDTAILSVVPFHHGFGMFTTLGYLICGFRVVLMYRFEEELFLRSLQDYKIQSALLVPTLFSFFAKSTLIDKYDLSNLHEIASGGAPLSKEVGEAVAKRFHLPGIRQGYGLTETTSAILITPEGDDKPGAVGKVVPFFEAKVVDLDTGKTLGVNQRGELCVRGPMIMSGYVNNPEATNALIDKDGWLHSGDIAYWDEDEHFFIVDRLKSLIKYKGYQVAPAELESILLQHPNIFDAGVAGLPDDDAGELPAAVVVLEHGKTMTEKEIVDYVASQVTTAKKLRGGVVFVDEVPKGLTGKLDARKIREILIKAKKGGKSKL
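Purified P. pyralis luciferase (10nM final) with 10uM D-luciferin and 10uM ATP (Km levels) in 50mM Tris acetate pH 7.5, 10mM Mg acetate, 0.01% Tween-20, 0.05% BSA; qHTS 6-point titration, ~60 µM downward; luminescence read.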
NPC1 prom act: activators of NPC1 promoter; Huh7 NPC1 promoter luciferase reporter, 24 h; Potency, µM (titrated, usually from 9.22 µM), without a hit: top-dose activation, hits mostly activators; 320,000 compounds, 2.4% hits; note: % of control where 0% means no effect; nearly all actives have a fitted effect of over 60% in size
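Luciferase expression driven by the NPC1 promoter was measured in stably transfected Huh7 cells after a 24 h compound incubation, using a luciferase reagent and a luminescence read.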
ELG1 DNA repair: blocks ELG1-dependent DNA repair in HEK293T cells | HEK293T ELG1-luciferase reporter, luminescence, 16 h; DNA damage induced by 5-fluorouridine | Potency, µM (titrated, usually from 46.1 µM), inactives show at the top dose activity change, negative = inhibition, hits mostly inhibitors | 330,000 compounds, 2.3% hits | AID 504467; note: % is set by controls: 0 for no effect and ±100 for the full control effect; nearly all actives have a fitted effect of over 55% in size
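Step one: seed 2,000 cells per well. Step two: pin-transfer compound or DMSO alongside 5-fluorouridine. Step three: incubate 16 hr, 37 °C, 5% CO2. Step four: add ONE-Glo, wait 30 min, read luminescence.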
SMN2 splice enh: increases expression of the SMN2 splice variant | Potency, µM (titrated, usually from 46.1 µM), inactives show top-dose activity change, positive = activation, usual class: activators | 210,000 compounds, 2.8% hits | HEK293 SMN2-luciferase splicing reporter, luminescence, 30-36 h; note: % of control where 0% means no effect; nearly all actives have a fitted effect of over 55% in size
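qHTS luciferase splicing reporter: luminescence rises when SMN2 exon 7 is included in transfected HEK293 cells. Compound exposure lasted 30-36 h at 37C, with 4.5 mM final sodium butyrate as control, followed by a ONE-Glo read.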
Numbers without * were called inactive; ? = inconclusive; nt = no result given; [ ] = another dose, or the depositor's remark. Calls come from the whole dose curve; as a rule, active = well fitted curve in the direction sought with a large enough effect; inconclusive = small, poorly fitted or top-dose-only effect, or another doubt; inactive = no such curve, though single readings can be large; an effect the other way counts as inactive or inconclusive. Potency is the fitted concentration of half-maximal effect.

SMILES | ELG1 genotoxic | Rab9 promoter act | FLuc counter | NPC1 prom act | ELG1 DNA repair | SMN2 splice enh
CC(C)=NNc1nc(-c2ccc(N3C(=O)CCC3=O)cc2)cs1 | 3% | -13% | -26% | 11% | ? | nt
O=C1NC(=S)S/C1=C\c1coc2ccc(O)cc2c1=O | 10% | 9% | 19µM* | 14% | ? | nt
Cc1ccc(CN/C=C/C(=O)c2ccc(Br)cc2)cc1 | 5% | 20% | 17µM* | 20% | ? | 17%
Cc1cc(C)n2nc(-c3ccc(Cl)cc3)nc2n1 | nt | nt | 15µM* | nt | nt | 16µM*
Cc1cc(C)nc(N(C#N)CC(=O)c2ccccc2)n1 | -2% | -1% | 21µM* | 1% | -2% | nt
COc1ccc2cc(C(=O)N3CCN(Cc4ccc5c(c4)OCO5)CC3)[nH]c2c1 | -9% | -6% | 3% | -3% | 7% | nt
Cn1nnnc1SCc1nc2ccccc2s1 | 14% | ? | ? | 20% | ? | ?
COc1ccc2nc(NC(=O)c3cccnc3SC)sc2c1 | ? | ? | 5.4µM* | ? | ? | ?
Cc1ccc(NC2Sc3ccccc3NC2=O)cc1 (centres undefined) | ? | 1.4µM* | 2.1µM* | 4µM* | ? | 11µM*
CC(NC(=O)c1ccc(N2CCCC2)c([N+](=O)[O-])c1)c1ccc(S(N)(=O)=O)cc1 (centres undefined) | 13% | 1% | 1% | 5% | -3% | nt
COc1ccc(CN2CCNC(=O)C2CC(=O)N2CCCCO2)cc1OC (centres undefined) | 5% | 5% | -1% | 4% | 0% | nt
CCNc1ncc2nc(-c3cc(F)cc(F)c3)c(=O)n(Cc3cccs3)c2n1 | nt | nt | nt | nt | nt | 5%
NC(=O)c1c(NC(=O)C2CCCO2)sc2c1CCCCC2 (centres undefined) | ? | ? | 17µM* | 27% | ? | ?
Cc1cc(Nc2ccccc2)nc(NCc2ccccc2)n1 | 0% | -8% | -3% | -5% | 4.6µM* | -43%
COc1ccc(-c2csc(NC3CCCCC3)n2)c(OC)c1 | ? | 23% | 24µM* | 20% | ? | nt
COc1ccccc1NC(=O)C1Cc2ccccc2CN1C(=O)c1ccco1 (centres undefined) | 7% | 0% | -2% | 6% | 5% | nt
COc1ccc(C2=NN(C(C#N)c3ccc(OC)c(OC)c3)C(c3ccccc3)C2)cc1 (centres undefined) | 5.8µM* | ? | 12µM* | 14% | ? | 95%
CCCCN(CCCC)CC(O)Cn1cc(/C=C/C(=O)c2ccccc2)c2ccccc21 (centres undefined) | nt | nt | -3% | nt | nt | 1%
COc1ccccc1N1CCN(C(=O)COc2ccc(Cl)cc2Br)CC1 | -13% | 4% | -10% | -5% | ? | -4%
COc1ccc(C=O)cc1CN1CCCN(Cc2ccc(Cl)cc2)S1(=O)=O | -3% | 5% | 1% | 5% | -18% | nt
CSc1nc2sc3c(c2c(=O)n1-c1ccc(C)c(Cl)c1)CCN(C(C)=O)C3 | nt | nt | 5% | nt | nt | -4%
Cc1cc2cc3c(cc2nc1SCC(=O)O)OCCO3 | 3% | 6% | 1% | 1% | 10% | -20%
CSCCC1NC(=O)N(CC(=O)Nc2c(Cl)cc(Cl)cc2Cl)C1=O (centres undefined) | 2% | 2% | -2% | -1% | 0% | 0%
Cc1ccc(CNC(=O)CN2C(=O)CSc3c2c(C)nn3-c2ccccc2)cc1 | nt | nt | -6% | nt | nt | nt
CN(C)c1ccc(C2CC(c3ccccc3)=Nc3nc(-c4ccccc4)cn32)cc1 (centres undefined) | 5% | 2% | 13µM* | -1% | ? | 28%
SMILES | ELG1 genotoxic | Rab9 promoter act | FLuc counter | NPC1 prom act | ELG1 DNA repair | SMN2 splice enh
Cc1ccc(Nc2cnn(C34CC5CC(CC(CC(=O)O)(C5)C3)C4)c(=O)c2Cl)c(Cl)c1 | -11% | -5% | -14% | -5% | 15% | 16%
O=[N+]([O-])c1cccc(CSc2nnc3ccccn23)c1 | 4% | 1% | 6% | -4% | -10% | 2%
CC(=O)Nc1cccc(OCC(=O)Nc2ccccc2)c1 | 10µM* | 3.2µM* | ? | 3.5µM* | ? | 22µM*
O=C(COc1ccccc1)Nc1cccc(-c2nc3ccccc3[nH]2)c1 | -2% | -1% | 17µM* | -1% | ? | ?
CCc1nnc(NC(=O)CC(=O)Nc2ccccc2C(=O)O)s1 | 1% | ? | 15µM* | 18% | ? | -11%
COc1ccc(NS(=O)(=O)c2cccc(NC(=O)CCS(=O)(=O)c3ccccc3)c2)cc1 | -3% | -2% | -1% | -3% | ? | -13%[1.84 µM]
COc1cc(OC)cc(C(=O)N[C@H](C(=O)OCC(=O)Nc2cccc(F)c2)C(C)C)c1 | -4% | -6% | 1% | 0% | ? | -11%
O=C(c1cnn(-c2nc3ccccc3s2)c1)c1ccccc1O | ? | ? | 3µM* | 3.5µM* | ? | 51%
CC(Oc1ccc(Cl)cc1Cl)c1nc(-c2ccc(NC(=O)c3ccncc3)cc2)no1 (centres undefined) | -3% | -22% | -4% | -29% | 18µM* | -71%
CCc1nnc(NC(=O)c2ccncc2)s1 | 8% | 1% | -17% | -2% | ? | -3%
COc1ccc(NC(=O)Cn2cnc3sc(C)c(S(=O)(=O)N4CCOCC4)c3c2=O)cc1Cl | -21% | -2% | -17% | -3% | 1% | nt
Cc1ccc2oc(-c3ccc(C)c(NC(=O)c4ccc(C(C)(C)C)cc4)c3)nc2c1 | nt | nt | -15% | nt | nt | -16%
COc1ccccc1-c1cc(C(=O)NC(C)C)no1 | ? | 2.8µM* | 13µM* | 3.2µM* | ? | 29%
CCOC(=O)c1cc(-c2ccc(C)cc2)n(CCC(=O)Nc2cc(Cl)ccc2C)c1C | nt | nt | -2% | nt | nt | -8%
O=C(c1ccc(Cl)c(S(=O)(=O)N2CCCCCC2)c1)N1CCN(c2ccccn2)CC1 | -15% | -12% | 3% | -5% | 21µM* | -46%
O=C(COCc1cc(-c2cccs2)on1)NC1CCCCC1 | 2% | 0% | 0% | -4% | 10% | nt
CNC(=O)c1c(NC(=O)C2=COCCO2)sc2c1CCCC2 | 17% | 5% | 17µM* | 2% | 27% | nt
CCCc1cc(CNC(=O)C2CCC(=O)N(Cc3ccccc3OC)C2)on1 (centres undefined) | 4% | -3% | 1% | 1% | 10% | nt
CC(C)(C)c1ccc(C(=O)Nc2ccc([N+](=O)[O-])cn2)cc1 | ? | 1µM* | 1.9µM* | 0.71µM* | ? | 2.8µM*
COc1ccc(-c2nc(-c3ccc(Br)cc3)no2)c(OC)c1 | nt | nt | 1.2µM* | nt | nt | 7.1µM*
CSc1ccccc1OCc1cc(C(=O)N2CCCC(C)C2)no1 (centres undefined) | 5.2µM* | 1.4µM* | 6.7µM* | 1.6µM* | ? | nt
O=C(Nc1ccc(Cl)cn1)c1cc2ccccc2o1 | 0.82µM* | 1.8µM* | 1.9µM* | 3.5µM* | ? | 7.9µM*
Cc1ccc(C(=O)Nc2cccc(C(=O)N/N=C/c3ccccc3F)c2)cc1 | ? | 1.6µM* | 5.4µM* | 2µM* | ? | nt
